Screening data (PubChem BioAssay)
USP1 inh: blocks the human USP1/UAF1 deubiquitinase complex; O94782; recombinant USP1/UAF1, Ub-Rhodamine cleavage fluorescence; Potency, µM (series often up to 57.1 µM), inactives show top-dose activity change, negative = inhibition, hits mostly inhibitors; 390,000 tested, 0.23% active; AID 743255; also: potency is read from the fitted curve at half-maximal effect; nearly all actives have a fitted effect of over 60% in size
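USP1/UAF1 complex at 1 nM was preincubated with compound for 15 min at room temperature, then Ub-Rho substrate (150nM final) was added. Fluorescence (480/540 nm) was read kinetically, 6 reads every 60 seconds.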
USP2a inh: blocks human ubiquitin-specific protease USP2a. O75604. USP2 core, Ub-CHOP2 coupled fluorogenic reporter, 485/531. Potency, µM (top dose mostly 38.3 µM), inactives show at the highest dose activity change, negative = inhibition, usual class: inhibitors. 330,000 tested, 0.01% active. AID 463254;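 also: potency is read from the fitted curve at half-maximal effect; plate controls were DMSO wells for no effect and full inhibition by NEM control for full effect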
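Deubiquitinase activity read as fluorescence (485/531 nm) after Ub-CHOP2 cleavage activates the enterokinase reporter on its substrate; USP2 core 10nM, Ub-CHOP2 and substrate 25nM each, 30min compound preincubation then 60min RT; data normalized to NEM, curves fitted.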
PI5P4Ka inh: blocks human PI5P4K alpha kinase activity; P48426; PI5P4Kalpha enzyme, ADP-Glo luminescence, 60 min; active compounds read low; max response, %; 330,000 tested, 1.2% active; AID 652105; active = max response of -50% or lower; inconclusive = between -30% and -50%; inactive = -30% or higher; also: value at the top dose of about 77 µM
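ADP-Glo luminescence end-point read after a 60 min room-temperature kinase reaction of PI5P4Kalpha plus substrate, initiated with ATP at 5 microM final. Buffer: 0.038 M HEPES pH 7.4, EGTA, 0.1% CHAPS, 5% DMSO.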
WRN inhibitor: inhibitors of human WRN helicase. Q14191. WRN helicase unwinding, fluorescent forked duplex, kinetic. Potency, µM (series often up to 114 µM), without a hit: top-dose activity change, negative = inhibition, usual class: inhibitors. 360,000 tested, 0.46% active. AID 651768; also: potency is read from the fitted curve at half-maximal effect; nearly all actives have a fitted effect of over 55% in size
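Kinetic red-fluorescence monitoring (525/598 nm) tracks WRN helicase activity after 100 nM fluorophore-quencher forked duplex and 2 mM ATP are added to 20 nM enzyme pretreated 15 min at room temperature with compound.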
PLK1 PBD inh: blocks phosphopeptide binding to human PLK1 polo-box domain; P53350; Plk1 PBD binding of FITC phosphopeptide, fluorescence polarization; Potency, µM, for the others: max response, negative = inhibition, hits mostly inhibitors; 360,000 tested, 2.8% active; also: potency is read from the fitted curve at half-maximal effect; series mostly up to about 57 µM; nearly all actives have a fitted effect of over 65% in size
Target sequence (P53350 whole entry, looked up, the tested form may be a part): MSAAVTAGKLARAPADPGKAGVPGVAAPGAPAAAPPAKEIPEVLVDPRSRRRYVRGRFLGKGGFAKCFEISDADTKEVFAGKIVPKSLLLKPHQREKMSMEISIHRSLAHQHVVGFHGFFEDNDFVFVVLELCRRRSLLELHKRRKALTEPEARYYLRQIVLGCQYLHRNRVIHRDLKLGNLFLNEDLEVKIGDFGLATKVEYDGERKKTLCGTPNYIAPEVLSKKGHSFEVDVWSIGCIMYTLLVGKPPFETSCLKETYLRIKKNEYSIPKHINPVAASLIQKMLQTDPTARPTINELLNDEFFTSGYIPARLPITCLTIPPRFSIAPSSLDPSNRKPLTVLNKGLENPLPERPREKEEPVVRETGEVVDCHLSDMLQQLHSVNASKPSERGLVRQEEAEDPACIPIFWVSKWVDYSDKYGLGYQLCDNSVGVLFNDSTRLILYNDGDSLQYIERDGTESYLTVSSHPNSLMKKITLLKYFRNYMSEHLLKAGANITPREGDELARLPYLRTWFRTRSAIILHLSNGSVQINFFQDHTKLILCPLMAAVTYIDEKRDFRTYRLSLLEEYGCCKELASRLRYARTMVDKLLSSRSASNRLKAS
TbPYK inh: confirmation of Trypanosoma brucei pyruvate kinase inhibitors | recombinant TbPYK, Kinase-Glo ATP luminescence | 890 tested, 67% active | shares compounds with PLK1 PBD inh | Potency, µM (titrated, usually from 76.9 µM), without a hit: top-dose activity change, negative = inhibition, most hits filed as inhibitors; also: potency is read from the fitted curve at half-maximal effect; nearly all actives have a fitted effect of over 70% in size
TbPYK ADP-Glo: orthogonal confirmation of Trypanosoma brucei pyruvate kinase inhibitors; Potency, µM (doses to about 76.9 µM), inactives show at the highest dose activity change, negative = inhibition, most hits filed as inhibitors; recombinant TbPYK, ADP-Glo luminescence, 60 min; 890 tested, 62% active; AID 720584; shares compounds with PLK1 PBD inh; also: potency is read from the fitted curve at half-maximal effect; nearly all actives have a fitted effect of over 75% in size
Active calls of the source: *; ? = inconclusive; / = not tested or not shown; [ ] = dose if it differs, or a comment. Only some compounds are listed: those with a hit (about 3.3% of all), similar ones and a draw of the others. Unless noted, calls follow the shape of the dose curve; as a rule, active = well fitted curve in the direction sought with a large enough effect; inconclusive = small, poorly fitted or top-dose-only effect, or another doubt; inactive = no such curve, though single readings can be large; an effect the other way counts as inactive or inconclusive. Unless noted, % is scaled to controls: 0 for no effect and ±100 for the full control effect.

SMILES	USP1 inh	USP2a inh	PI5P4Ka inh	WRN inhibitor	PLK1 PBD inh	TbPYK inh	TbPYK ADP-Glo
N#CC1=C2SCN(Cc3ccccc3)CN2C(=O)CC1c1ccc2c(c1)OCO2 (stereo unspecified)	-15%	0%	-58*	-35%	19µM*	?	?
Cn1c(=O)[nH]c(=O)c2c1nc(SCC(=O)O)n2CCc1ccccc1	-14%	9%	-57*	-2%	-23%	?	?
CSc1nsc(SC)c1NC(=O)N1CCCC1	-6%	0%	/	5%	-9%	?	32µM*
N#C/C(=C/c1ccc(N2CCOCC2)o1)c1ccc(Cl)cc1	28µM*	0%	/	-26%	6%	?	35µM*
COC(=O)CN1C(=O)C(C)(C)c2cc(S(=O)(=O)Nc3ccc(Br)cc3F)ccc21	-20%	/	/	/	/	/	/
Oc1ccc(/C=N/Nc2nccnc2Cl)c(O)c1	-12%	2%	-9	-18%	1%	?	3%
NS(=O)(=O)c1ccc(N/N=C/c2ccc[nH]2)c([N+](=O)[O-])c1	-11%	-7%	-25	-11%	-11%	/	/
CC(C)NC(=O)c1ccc2c(c1)nc1n2CCCCC1	8%	/	/	/	/	/	/
O=C(Nc1ccccc1)c1ccc2nc(-c3ccco3)c(-c3ccco3)nc2c1	-21%	?	/	40µM*	27µM*	?	?
COc1cccc(/C=C2\C(=O)C(=O)c3ccccc32)c1	1%	5%	/	?	0.79µM*	32µM*	?
COc1ccccc1C(=O)Nc1ccc(C(=O)OCc2cc(=O)n3c4c(sc3n2)CCCC4)cc1	-18%	/	/	/	/	/	/
COc1ccc(N2C(=O)/C(=C/N(C)C)NC2=S)cc1	?	2%	-3	-7%	-7%	5.6µM*	13µM*
O=C(C=Cc1ccco1)c1cc(Cl)ccc1O	-10%	/	10	-18%	-14%	/	/
COC(=O)c1sccc1NC(=O)Nc1ccc(F)cc1	-26%	0%	1	0%	4%	?	-4%
O=C1Nc2cc(Br)ccc2C1(O)c1ccccc1O (stereo unspecified)	-22%	-2%	4	7%	-4%	/	/
CSC1=NS(=O)(=O)c2c(C)nn(C)c2S1	-26%	0%	-76*	3%	21µM*	4µM*	3.5µM*
Cc1ccc(OCCn2c(C3CC(=O)N(Cc4ccc(F)cc4)C3)nc3ccccc32)c(C)c1 (stereo unspecified)	-11%	/	/	/	/	/	/
CCC(=O)N(C1=C(NC)C(=O)c2ccccc2C1=O)C(C)C	?	4%	6	6%	2%	/	/
CCc1ccc2oc(-c3cccc(NC(=O)c4ccc(N5CCC(C)CC5)c([N+](=O)[O-])c4)c3)nc2c1	-6%	/	/	/	/	/	/
Cc1ccc(NC(=O)CSc2ccc(C(N)=O)cc2[N+](=O)[O-])cc1	-7%	-1%	-4	4%	-10%	/	/
CC(=O)c1sc(NCc2ccccc2)nc1C	-13%	2%	0	-2%	-6%	/	/
CC(C)c1ccc(C(=O)CC2(O)C(=O)N(CCc3ccccc3)c3ccc(Cl)cc32)cc1 (stereo unspecified)	-25%	/	/	/	/	/	/
COc1ccc(C(=O)Nc2ccc(N3CCCC3)cc2)cc1OC	-33%	?	-22	-11%[57.1 µM]	4%	?	-25%
CCN(CC)C(=O)c1sc2[nH]c(=S)n(-c3ccccc3)c(=O)c2c1C	-4%	1%	/	-10%	-17%	/	/
O=C1C=CC(=O)N1c1ccc2ccccc2c1	-24%	/	-11	50µM*	8.4µM*	25µM*	?
SMILES	USP1 inh	USP2a inh	PI5P4Ka inh	WRN inhibitor	PLK1 PBD inh	TbPYK inh	TbPYK ADP-Glo
Fc1ccc(N=c2ssnc2Cl)c(F)c1	-31%	6%	-62*	32µM*	1.7µM*	28µM*	32µM*
N=c1c(S(=O)(=O)c2ccc(Br)cc2)cc2c(=O)n3ccccc3nc2n1C1CCCCC1	-26%	0%	-5	9%	-3%	/	/
COc1ccc(C(=O)N2CCCC(N3CCN(c4ccccc4OC)CC3)C2)c(OC)n1 (stereo unspecified)	-23%	-8%	1	0%	5%	/	/
Cc1ccsc1CN(C(=O)c1oc2cc(Br)ccc2c1C)C1CCS(=O)(=O)C1 (stereo unspecified)	-27%	/	/	/	/	/	/
COc1ccc(OC)c(S(=O)(=O)Nc2cc3c(cc2N2CCCC2)n(C)c(=O)c(=O)n3C)c1	-21%	3%	-24	3%	21µM*	-21%	?
Cn1c(SCC(=O)NC2CCCCC2)nnc1-c1cccc(N)c1	-19%	4%	-7	-24%	-16%	?	?
Oc1c(CN2CCOCC2)cc(CN2CCOCC2)c(O)c1CN1CCOCC1	1%	/	-3	?	1.7µM*	1.4µM*	?
C=Cc1ccc(C(=O)N2CCCC(Nc3ccc4c(c3)OCCO4)C2)cc1 (stereo unspecified)	-13%	1%	-9	3%	-2%	?	?
COc1cc(NC(=O)c2ccc(Cl)cc2)c(OC)cc1NC(=O)CN1CCOCC1	-27%	0%	2	1%	-5%	/	/
CCCc1c(C(=O)N/N=C(\CC)c2ccccc2)nnn1-c1nonc1N	-17%	/	-5	9%	-4%	/	/
CCN1CCN(c2nc(C)nc3c2sc(=S)n3C)CC1	-13%	4%	-25	11%	3µM*	5.6µM*	16µM*
Cc1cccc(NC(=O)c2ccc(-c3nc(CSc4ccccc4)c(C)o3)cc2)c1C	-25%	/	/	/	/	/	/
